Active and inactive are the calls of the source.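 Rule for the calls, unless noted: active = inhibition of the reporter signal at or above 50%; inactive = inhibition below 50%.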 Where a SMILES comes first, the peptide text is derived from it. The star is where a group is joined. Boc = CC(C)(C)OC(=O)*
Experiments:
[1] = inhibitors of TNFa-induced NFkB p65 translocation, primary screen, imaging, HUVEC, MLSMR starter and 10KST1 sets (AID 438;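 active = inhibition above 20% together with a positive visual image hit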;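 note: compound added about 3h40 before a 20 min TNFalpha stimulation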;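 for inhibition: signal is the nuclear over cytoplasmic p65 intensity ratio per well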); settings: HUVEC TNFa-induced p65 nuclear translocation; cell count: measured here: nuclei count (cytotoxicity indicator), at 2.08 µM; inhibition: at 2 µM, stronger effect = higher value, 0% TNFa-plus-vehicle, 100% no-TNFa wells
[2] = reduction of polyQ htt aggregates in cells – imaging, exon1htt(103Q)mCFP cells, high-content imaging, primary screen (AID 483;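 active = visual image review flags a hit and inhibition of aggregation exceeds 20%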;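 note: compound exposure lasted 3 days before fixation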;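 for nuclei count: percent of the per-plate median nuclei count of sample wells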); settings: exon1htt(103Q)mCFP cell line, aggregate imaging, at 2 µM; inhibition of aggregation: stronger effect = higher value; nuclei count: measured here: cell count, toxicity
[3] = endothelial E-selectin expression blockers – imaging, HUVEC, immunofluorescence, MLSMR starter and 10KST1 sets, primary screen (AID 487;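 active = visually confirmed hit in the image check and inhibition above 20%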;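 for inhibition: signal is fraction of cell area covered by stained E-selectin grains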;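 for nuclei count: 100% = median nuclei count of all wells on the same plate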); settings: HUVEC TNFalpha-induced E-selectin immunofluorescence imaging, at 2 µM; inhibition: stronger effect = higher value; nuclei count: measured here: cell number, toxicity
[4] = molecular target: Voltage-gated potassium channel subunit beta-2 (Rattus norvegicus) (UniProt P62483); assay: inhibitors of rat Kvbeta2 reductase activity – biochemical, NADPH fluorescence, primary screen (AID 622;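 active = fluorescence slope higher than the sample average by over 3 SD, cut at about -0.22 in these data, passing the limit was not always enough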;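 note: slope of raw intensity against log time taken from 70 to 1610 s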); settings: recombinant KvBeta, 4-cyanobenzaldehyde reduction, at 10 µM, stronger effect = higher value
Chain of Voltage-gated potassium channel subunit beta-2 (Rattus norvegicus) (P62483 whole entry, looked up): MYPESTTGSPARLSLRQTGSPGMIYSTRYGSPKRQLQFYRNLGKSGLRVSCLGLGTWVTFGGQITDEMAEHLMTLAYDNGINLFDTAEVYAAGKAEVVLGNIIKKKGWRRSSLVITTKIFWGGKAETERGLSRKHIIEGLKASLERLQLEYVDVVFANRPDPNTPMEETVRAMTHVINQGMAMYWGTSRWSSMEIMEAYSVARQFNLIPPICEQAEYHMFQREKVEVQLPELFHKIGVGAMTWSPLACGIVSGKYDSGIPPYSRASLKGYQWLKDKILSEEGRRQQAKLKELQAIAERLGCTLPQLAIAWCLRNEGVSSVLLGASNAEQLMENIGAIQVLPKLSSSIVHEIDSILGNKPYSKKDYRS

[5] = molecular target: Voltage-gated potassium channel subunit beta-2 (Rattus norvegicus) (UniProt P62483); assay: enhancers of rat Kvbeta2 NADPH turnover – biochemical, NADPH fluorescence, primary screen (AID 623;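 active = NADPH fluorescence slope more negative than the mean of all samples by about 3 SD, 99.7% confidence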;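 note: fluorescence intensity change per second fitted from 20 to 320 s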); settings: Recombinant KvBeta, NADPH fluorescence decrease slope, 10 min; at 10 µM; stronger effect = lower value
[6] = molecular target: Alpha-2C adrenergic receptor (Homo sapiens) (UniProt P18825); assay: compounds altering alpha2C-coupled GIRK flux – cell-based, HEK293 alpha2C/GIRK1/2, thallium flux, primary screen (AID 624;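 active = fluorescence slope after compound addition differing from the mean of all screened samples at 99.7% confidence, in either direction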;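 note: slope of fluorescence ratio to pre-addition baseline per second over 15 to 24 s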); settings: thallium flux BTC fluorescence, at 10 µM, actives lie on both sides
Chain of Alpha-2C adrenergic receptor (Homo sapiens) (P18825 whole entry, looked up): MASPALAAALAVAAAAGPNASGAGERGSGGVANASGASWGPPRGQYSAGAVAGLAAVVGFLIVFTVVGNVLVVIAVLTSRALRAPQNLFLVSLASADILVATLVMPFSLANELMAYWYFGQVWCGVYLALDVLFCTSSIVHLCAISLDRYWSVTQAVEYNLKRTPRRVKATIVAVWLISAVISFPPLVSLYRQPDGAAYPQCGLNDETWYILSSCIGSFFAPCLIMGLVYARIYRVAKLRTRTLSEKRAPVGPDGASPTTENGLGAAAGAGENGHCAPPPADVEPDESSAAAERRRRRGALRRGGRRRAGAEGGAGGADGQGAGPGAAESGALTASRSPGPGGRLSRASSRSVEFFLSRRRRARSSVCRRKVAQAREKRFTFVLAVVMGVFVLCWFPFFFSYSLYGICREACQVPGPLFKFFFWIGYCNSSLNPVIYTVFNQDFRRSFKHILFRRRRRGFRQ

[7] = blockers of RIG-like receptor reporter activation – cell-based, Sendai virus stimulus, luciferase, 10K MLSCN set, TLR/RLR signaling modifier project, primary screen (AID 602276;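 active = inhibition at or above 50% at 10 µM; inactive = inhibition below 50%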;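 note: firefly luciferase from ISG56 promoter only with Renilla not read in this screen; 0% = Sendai virus plus DMSO and 100% = medium plus DMSO without virus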); settings: HEK293 RL24 IRF3 luciferase reporter, at 10 µM, stronger effect = higher value
[8] = TLR3 IRF3 reporter activation blockers – cell-based, poly I:C stimulus, luciferase, 10K MLSCN set, primary screen (AID 602277); settings: HEK293-TLR3 RL24 IRF3 luciferase reporter, at 10 µM, stronger effect = higher value

| SMILES | cell count [1] | inhibition [1] | inhibition of aggregation [2] | nuclei count [2] [%] | inhibition [3] | nuclei count [3] [%] | fluorescence slope [4] | NADPH fluorescence slope [5] | slope [6] | inhibition [7] | inhibition [8] |
| --- | --- | --- | --- | --- | --- | --- | --- | --- | --- | --- | --- |
| CCCCOCCCNC(=O)c1ccc(NC(C)=O)cc1 | 416 | -1.6% (inactive) | 1.3% (inactive) | 99.3 | 8.8% (inactive) | 115 | -0.45 (inactive) | 7.9e-06 (inactive) | 0.00392 (inactive) | -11% (inactive) | 3.52% (inactive) |
| O=C(NCCC1=CCCCC1)C1CC(=O)N(C2CCCCCC2)C1 (stereo not given) | 645 | -4.4% (inactive) | -46.5% (inactive) | 45.9 | -41.7% (inactive) | 126 | -0.367 (inactive) | -6.2e-05 (inactive) | 0.00623 (inactive) | 5.65% (inactive) | 27.5% (inactive) |
| CC(O)c1cc2c(cc1NC(=O)c1cnn3c1NC(c1ccco1)CC3C(F)(F)F)OCO2 (stereo not given) | 656 | 8.7% (inactive) | -12% (inactive) | 109 | -56.3% (inactive) | 98.9 | -0.583 (inactive) | 3.4e-05 (inactive) | 0.00628 (inactive) | 9.47% (inactive) | 20.2% (inactive) |
| CCOCCCNC(=O)C(NC(=O)c1ccccn1)c1ccc(C)cc1 (stereo not given) | 314 | -13.4% (inactive) | 2.7% (inactive) | 116 | -18.5% (inactive) | 111 | -0.592 (inactive) | -4e-05 (inactive) | 0.00635 (inactive) | 15.1% (inactive) | 18.1% (inactive) |
| COc1ccc(CCn2c(C)cc(C(=O)CSc3nnnn3C)c2C)cc1 | 441 | -1.5% (inactive) | -14.4% (inactive) | 131 | -45.2% (inactive) | 110 | -0.412 (inactive) | 4.6e-05 (inactive) | 0.00361 (inactive) | 0.703% (inactive) | -19.8% (inactive) |
| Cc1nnc(NC(=O)CSc2nc3c(c(=O)n2C)SC(C)C3)s1 (stereo not given) | 734 | -4.3% (inactive) | -22.2% (inactive) | 98.5 | -7.8% (inactive) | 104 | -0.536 (inactive) | -6.2e-05 (inactive) | 0.00476 (inactive) | 13.8% (inactive) | 34.3% (inactive) |
| O=C1OCc2cc(NC(=O)C3CCCO3)ccc21 (stereo not given) | 790 | -8.1% (inactive) | 13.1% (inactive) | 111 | -31.8% (inactive) | 111 | -0.379 (inactive) | 5.7e-07 (inactive) | 0.00421 (inactive) | 3.9% (inactive) | 13.5% (inactive) |
| O=C(c1ccc2c(c1)[nH]c(=S)n1c3ccccc3nc21)N1CCN(c2ncccn2)CC1 | 515 | 4.8% (inactive) | -5.1% (inactive) | 105 | -28.7% (inactive) | 114 | -0.347 (inactive) | -1.3e-05 (inactive) | 0.00281 (inactive) | 13.2% (inactive) | 19.4% (inactive) |
| COCCN(Cc1cc2cc3c(cc2n2nnnc12)OCO3)C(=O)c1ccccc1F | 271 | 10.7% (inactive) | -8.2% (inactive) | 96.5 | -63.4% (inactive) | 105 | -0.352 (inactive) | -3.2e-05 (inactive) | 0.00537 (inactive) | 3.47% (inactive) | 5.93% (inactive) |
| CCOC(=O)c1ccc(N2C(=O)CC(N3CCN(C/C=C/c4ccccc4)CC3)C2=O)cc1 (stereo not given) | 375 | -4.9% (inactive) | -10.3% (inactive) | 103 | -52.6% (inactive) | 125 | -0.39 (inactive) | 1.2e-05 (inactive) | 0.008 (inactive) | 9.04% (inactive) | 16.7% (inactive) |
| CC1Cn2c(nnc2-c2ccc(F)cc2)S1 (stereo not given) | 741 | -17.7% (inactive) | -26.8% (inactive) | 119 | -40% (inactive) | 101 | -0.583 (inactive) | -2.2e-05 (inactive) | 0.00604 (inactive) | -1.17% (inactive) | 28.5% (inactive) |
| COc1ccc(Nc2ncc3c(n2)CC(c2ccc(OC)cc2)CC3=O)cc1 (stereo not given) | 649 | 6.3% (inactive) | -7.5% (inactive) | 101 | -5.5% (inactive) | 97 | -0.298 (inactive) | -3.8e-05 (inactive) | 0.0047 (inactive) | 5.21% (inactive) | -19.5% (inactive) |
| Cc1ccc2nc(NC(=O)C3CCCN(S(=O)(=O)c4cnc[nH]4)C3)sc2c1 (stereo not given) | 567 | 6.9% (inactive) | -11.1% (inactive) | 106 | -42.7% (inactive) | 113 | -0.553 (inactive) | -6.7e-06 (inactive) | 0.00608 (inactive) | -43.1% (inactive) | -79.3% (inactive) |
| CCn1cc(C(=O)N2CCOCC2)c(=O)c2cc(S(=O)(=O)N(C)C3CCCCC3)ccc21 | 518 | 7.1% (inactive) | 3.9% (inactive) | 84.2 | -29.5% (inactive) | 87.7 | -0.581 (inactive) | -7.6e-06 (inactive) | 0.00672 (inactive) | 12.2% (inactive) | 28.4% (inactive) |
| O=C(CS(=O)CC(=O)Nc1cccc2c1CCCC2)Nc1ccc(F)cc1 (stereo not given) | 210 | 2.1% (inactive) | -8.6% (inactive) | 84.1 | 26.9% (inactive) | 80.2 | -0.621 (inactive) | 1e-05 (inactive) | 0.00343 (inactive) | 12.7% (inactive) | 18.9% (inactive) |
| O=C(c1ccco1)N1CCN(c2ccc(Cl)cc2)CC1 | 173 | -5.1% (inactive) | -6.3% (inactive) | 82.3 | 12.5% (inactive) | 93 | -0.467 (inactive) | 7.7e-05 (inactive) | 0.00616 (inactive) | -73.4% (inactive) | -172% (inactive) |
| CCCc1cc(-n2ccnc2)n2c(nc3ccccc32)c1C#N | 571 | 8.7% (inactive) | -11.1% (inactive) | 98.8 | 30.6% (inactive) | 99.8 | -0.51 (inactive) | 1.6e-06 (inactive) | 0.00652 (inactive) | 16.6% (inactive) | 47.3% (inactive) |
| O=C(NC1CC1)C1CCC(=O)N1C1CCCC1 (stereo not given) | 435 | -6.7% (inactive) | -18.4% (inactive) | 119 | -184% (inactive) | 246 | -0.47 (inactive) | 2.9e-05 (inactive) | 0.00569 (inactive) | 7.79% (inactive) | 14.9% (inactive) |
| COc1cccc(NC(=O)C2CCCN(S(=O)(=O)c3cccc4cccnc34)C2)c1 (stereo not given) | 604 | -1.7% (inactive) | 25.4% (inactive) | 90.7 | -62.8% (inactive) | 106 | -0.559 (inactive) | -2e-05 (inactive) | 0.00606 (inactive) | 2% (inactive) | 23.1% (inactive) |
| Cc1c(NC(=O)C2CCCCN2S(=O)(=O)c2ccc(Cl)cc2)c(=O)n(-c2ccccc2)n1C (stereo not given) | 699 | -4.2% (inactive) | -14.5% (inactive) | 112 | 2% (inactive) | 109 | -0.604 (inactive) | 1.8e-05 (inactive) | 0.00694 (inactive) | 9.42% (inactive) | -3.63% (inactive) |
| CC(=O)Nc1c(C(=O)C2CC2)oc2ccccc12 | 514 | 2.2% (inactive) | -10.5% (inactive) | 102 | -8.1% (inactive) | 117 | -0.448 (inactive) | -2.5e-05 (inactive) | 0.00698 (inactive) | -3.28% (inactive) | 2.69% (inactive) |
| CCC(C)C(NC(=O)OC(C)(C)C)C(=O)NC(CC(C)C)C(N)=O (stereo not drawn) (Boc-Ile-Leu-NH2; configuration not given here) | 399 | 1.3% (inactive) | 7.1% (inactive) | 88.9 | 56.6% (inactive) | 89.8 | -0.516 (inactive) | -6.5e-05 (inactive) | 0.00654 (inactive) | -6.01% (inactive) | 10.9% (inactive) |
| O=C(CSCc1ccc(F)cc1)NC1CCCC1 | 750 | -2.8% (inactive) | 12.7% (inactive) | 101 | 33% (inactive) | 93.5 | -0.493 (inactive) | -5.3e-05 (inactive) | 0.00649 (inactive) | -26.1% (inactive) | -75.4% (inactive) |
| O=C(c1cc2ccccc2oc1=O)N1CCN(c2ccc(N3CCOCC3)nn2)CC1 | 490 | -6.9% (inactive) | 0.1% (inactive) | 104 | -13.6% (inactive) | 110 | -0.603 (inactive) | -1.8e-05 (inactive) | 0.00513 (inactive) | -9.88% (inactive) | 18.4% (inactive) |
| O=C1c2ccccc2C(Nc2ccc(-c3nc4ccccc4[nH]3)cc2)N1Cc1ccco1 (stereo not given) | 701 | -6.8% (inactive) | -10.2% (inactive) | 87.9 | -26.7% (inactive) | 108 | -0.589 (inactive) | -2e-06 (inactive) | 0.00641 (inactive) | -24% (inactive) | -47.4% (inactive) |

From PubChem BioAssay
